BAZ2B inh: blocks human BAZ2B | Q9UIF8 | AlphaScreen BAZ2B-H3K14Ac peptide displacement | Potency, µM (doses to about 114 µM), usual class: inhibitors | 4.4% of 360,000 active | AID 504333; note: nearly all actives have a fitted effect of over 60% in size
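BAZ2B 50 nM plus b-H3(5-23)K14Ac 50 nM, PBS pH 7.4/0.01% Tween-20, 30 min RT; compound added (max 110 uM), 30 min RT; streptavidin donor/Ni-chelate acceptor beads 10 ug/mL final, 20 min dark; AlphaScreen read.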
G9a inh: G9a (human) methyltransferase inhibition. Potency, µM (series often up to 102 µM), usual class: inhibitors. G9a H3K9 monomethylation, AlphaScreen, 2 h. Q96KQ7. 8.8% of 350,000 active; note: nearly all actives have a fitted effect of over 75% in size
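Chemiluminescent proximity detection of H3K9 monomethylation, read after 10 min bead incubation in the dark. Reaction: 20 nM G9a, 500 nM biotin-H3K9 peptide, 20 uM SAM cofactor, 2 h, room temperature, following 15 min enzyme-compound preincubation.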
PLK1 PBD block: PLK1 (human) polo-box domain binding inhibition. Plk1 PBD binding of FITC phosphopeptide, fluorescence polarization. Potency, µM, actives largely listed as inhibitors. AID 720504. 2.8% of 360,000 active. P53350; note: series mostly up to about 57 µM; nearly all actives have a fitted effect of over 65% in size
PI5P4K alpha inh: inhibitors of human PI5P4K alpha. P48426. PI5P4Kalpha enzyme, ADP-Glo luminescence, 60 min; active compounds read low. max response, %. 1.2% of 330,000 active; active = max response of -50% or lower; inconclusive = between -30% and -50%; inactive = -30% or higher; note: value at the top dose of about 77 µM
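Controls without substrate or without enzyme flank wells where PI5P4Kalpha converts substrate using 5 microM ATP (final). Incubation lasts 60 minutes at room temperature; ADP formed is read by ADP-Glo luminescence.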
JMJD2A Tudor: JMJD2A Tudor domain (human) inhibition | AlphaScreen JMJD2A-Tudor / H3K4me3 peptide binding | 4.4% of 390,000 active | Potency, µM (top dose mostly 114 µM), most hits filed as inhibitors; note: nearly all actives have a fitted effect of over 50% in size
HP1b chromo inh: HP1-beta chromodomain-methylated histone interaction inhibition. P83916. AlphaScreen HP1-beta / biotin-H3K9me3 peptide binding. Potency, µM (top dose mostly 114 µM), actives largely listed as inhibitors. 0.56% of 390,000 active; note: nearly all actives have a fitted effect of over 70% in size
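Compound inhibition of the preformed complex between 50 nM HP1-beta and 50 nM biotinylated H3K9me3 peptide was read by AlphaScreen. Buffer was PBS pH 7.4 with 0.01% Tween-20. Incubations ran 30 min at room temperature, with 10 ug/mL donor/acceptor beads.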
Of the large screens only hits and unclear results are named; the others gave an inactive call. Only some compounds are listed: those with a hit (about 12% of all), similar ones and a draw of the others. Unless noted, calls come from the whole dose curve; as a rule, active = well fitted curve in the direction sought with a large enough effect; inconclusive = small, poorly fitted or top-dose-only effect, or another doubt; inactive = no such curve, though single readings can be large; an effect the other way counts as inactive or inconclusive.

Cc1ccc(OP2(=O)Nc3cc(C)c(C)cc3S2)cc1 (stereo unspecified)	PLK1 PBD block 1.7µM, JMJD2A Tudor 1.3µM (no result: BAZ2B inh, G9a inh)
CCN(CC)S(=O)(=O)c1cccc(N=Nc2c(O)n(CC)c(=S)n(CC)c2=O)c1	BAZ2B inh inconclusive, G9a inh inconclusive, PLK1 PBD block inconclusive, JMJD2A Tudor 20µM, HP1b chromo inh inconclusive
CC(C)c1ccc(-n2c(O)c(/C=N/NC(=O)c3ccncc3)c(=O)[nH]c2=O)cc1	BAZ2B inh inconclusive, G9a inh 18µM, JMJD2A Tudor inconclusive
O=C(O)c1ccccc1N=Nc1c(O)[nH]c(=O)[nH]c1=O	G9a inh inconclusive, PI5P4K alpha inh inconclusive
CC(C)c1cc2c(c(O)c1O)[C@]1(C(=O)O)CCCC(C)(C)C1CC2 (stereo partly specified)	none (no result: BAZ2B inh, PLK1 PBD block, PI5P4K alpha inh, JMJD2A Tudor, HP1b chromo inh)
CC(Cc1ccc(O)cc1)NCC(O)c1ccc(O)c(O)c1 (stereo unspecified)	PLK1 PBD block inconclusive, PI5P4K alpha inh -59 (no result: BAZ2B inh, G9a inh, JMJD2A Tudor, HP1b chromo inh)
O=C(N=Nc1c(O)[nH]c(=O)[nH]c1=O)C1COc2ccccc2O1 (stereo unspecified)	G9a inh 45µM
Cn1c(O)c(/C=C2\C=Nc3ccc(Br)cc32)c(=O)n(C)c1=O	none
COc1cccc(N=Nc2c(O)[nH]c(=S)[nH]c2=O)c1	G9a inh 50µM, PI5P4K alpha inh inconclusive
O=c1[nH]c(O)c(N=Nc2cccc(S(=O)(=O)N3CCOCC3)c2)c(=O)[nH]1	none
COc1ccc(N=Nc2c(O)[nH]c(=S)[nH]c2=O)cc1	G9a inh inconclusive
Cc1ccccc1-n1c(O)c(/C=N/NC(=O)c2ccncc2)c(=O)[nH]c1=O	BAZ2B inh inconclusive, PI5P4K alpha inh inconclusive, JMJD2A Tudor 89µM
Cc1ccc2c(c1)NP(=S)(Oc1ccccc1)N2 (stereo unspecified)	PLK1 PBD block inconclusive (no result: BAZ2B inh, G9a inh)
Cc1ccc(N=Cc2c(O)n(-c3ccc(C)cc3)c(=O)[nH]c2=O)cc1	none (no result: BAZ2B inh, G9a inh)
O=c1[nH]c(=S)[nH]c(O)c1N=Nc1cccc(S(=O)(=O)N2CCOCC2)c1	G9a inh 50µM, PI5P4K alpha inh inconclusive
COc1cc2c3c(c1OC)Oc1ccc(cc1)C[C@H]1c4c(cc(OC)c(OC)c4Oc4ccc(cc4)C[C@@H]3N(C)CC2)CCN1C	PI5P4K alpha inh -92, JMJD2A Tudor inconclusive (no result: BAZ2B inh, G9a inh)
CCCn1c(C)c(C(=O)c2ccc3ccccc3c2)c2ccccc21	none (no result: BAZ2B inh, PLK1 PBD block, PI5P4K alpha inh, JMJD2A Tudor, HP1b chromo inh)
Cn1c(O)c(N=Nc2cccc(S(=O)(=O)N3CCOCC3)c2)c(=O)n(C)c1=O	none
O=C(Nc1ccc2c(c1)OCO2)c1cccn(Cc2cccc([N+](=O)[O-])c2)c1=O	none (no result: PLK1 PBD block, PI5P4K alpha inh)
CC(Cc1ccc(OCC(=O)O)cc1)NCC(O)c1cccc(Cl)c1 (stereo unspecified)	none (no result: BAZ2B inh, PLK1 PBD block, PI5P4K alpha inh, JMJD2A Tudor, HP1b chromo inh)
O=c1[nH]c(=S)[nH]c(O)c1N=Nc1ccc(S(=O)(=O)N2CCOCC2)cc1	BAZ2B inh inconclusive, PLK1 PBD block inconclusive, PI5P4K alpha inh -55 (no result: G9a inh)
NS(=O)(=O)c1ccc(N=Nc2c(O)[nH]c(=S)[nH]c2=O)cc1	PI5P4K alpha inh inconclusive (no result: G9a inh)
Cc1cc(C)c(-n2c(O)c(/C=N/NC(=O)c3ccncc3)c(=O)[nH]c2=O)c(C)c1	JMJD2A Tudor inconclusive
CCNC(=S)NCCC1=c2ccccc2=N/C1=C\c1c(O)n(C)c(=O)n(C)c1=O	BAZ2B inh inconclusive, G9a inh 10µM, PLK1 PBD block 1.1µM, HP1b chromo inh inconclusive
Cc1ccc(C(C)C)c(OCCn2c(=O)oc3ccccc32)c1	none
CC(=O)N1CC[N+](C)(C)CC1	none (no result: BAZ2B inh, PLK1 PBD block, PI5P4K alpha inh, JMJD2A Tudor, HP1b chromo inh)
Cc1ccc(-n2c(/C=C/c3cc(Br)cs3)nc3ccccc3c2=O)cc1C	none (no result: PLK1 PBD block, PI5P4K alpha inh)
O=c1[nH]c(=S)[nH]c(O)c1N=Nc1cc(S(=O)(=O)Nc2ccc(Cl)cc2)ccc1Cl	BAZ2B inh 35µM, G9a inh inconclusive, PLK1 PBD block 30µM, PI5P4K alpha inh -59, JMJD2A Tudor 35µM, HP1b chromo inh 40µM
O=c1[nH]c(O)c(N=Nc2ccc3c(c2)OCCO3)c(=O)[nH]1	BAZ2B inh inconclusive, G9a inh 50µM, JMJD2A Tudor inconclusive
O=c1[nH]c(O)c(N=Nc2ccc(S(=O)(=O)N3CCOCC3)cc2)c(=O)[nH]1	G9a inh 13µM

Screens as filed in PubChem.
